# From PubChem
# DT40 TDP1 no CPT – qHTS for Inhibitors of human tyrosyl-DNA phosphodiesterase 1 (TDP1): qHTS in cells in absence of CPT | DT40 Tdp1-/- hTDP1 cells, no CPT, ATP luminescence, 48 h | Potency, µM (highest dose often 46.2 µM), usual class: inhibitors | 420,000 tested, 15% active; further: nearly all actives have a fitted effect of over 55% in size
#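 Luminescent ATP content (CellTiter-Glo) served as the growth readout. Knockout chicken DT40 cells expressing human TDP1 were exposed to compounds without camptothecin for a minimum 48 hr at 37 °C.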
# TDP1 inh – qHTS Assay for Inhibitors of Tyrosyl-DNA Phosphodiesterase (TDP1); Tyrosyl-DNA phosphodiesterase 1 (Homo sapiens), Q9NUW8; recombinant TDP1, AlphaScreen DNA substrate cleavage; Potency, µM (doses to about 130 µM), most hits filed as inhibitors; 350,000 tested, 0.28% active; AID 485290, 2010; further: nearly all actives have a fitted effect of over 40% in size
# Target sequence (Q9NUW8 whole entry, looked up): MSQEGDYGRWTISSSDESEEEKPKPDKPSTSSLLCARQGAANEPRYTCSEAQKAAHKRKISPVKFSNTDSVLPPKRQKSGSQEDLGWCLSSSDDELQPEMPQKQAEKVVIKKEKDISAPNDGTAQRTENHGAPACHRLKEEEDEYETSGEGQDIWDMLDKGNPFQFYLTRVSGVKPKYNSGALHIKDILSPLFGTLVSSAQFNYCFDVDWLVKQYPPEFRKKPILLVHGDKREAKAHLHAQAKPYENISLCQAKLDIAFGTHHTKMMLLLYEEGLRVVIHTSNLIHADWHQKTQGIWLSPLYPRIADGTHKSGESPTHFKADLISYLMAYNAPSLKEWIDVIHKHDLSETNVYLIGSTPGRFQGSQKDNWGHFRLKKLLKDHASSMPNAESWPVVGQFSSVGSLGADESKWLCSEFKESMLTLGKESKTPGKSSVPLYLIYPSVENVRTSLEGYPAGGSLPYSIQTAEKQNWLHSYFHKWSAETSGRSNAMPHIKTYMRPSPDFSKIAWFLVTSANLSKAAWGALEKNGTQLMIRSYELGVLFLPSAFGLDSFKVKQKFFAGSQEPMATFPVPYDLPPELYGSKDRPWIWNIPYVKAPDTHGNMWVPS
#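 Recombinant human Tdp1 (E. coli-expressed, 1 nM final) preincubated with compounds 15 min at room temperature, then 5'-biotin/3'-phosphotyrosine-FITC DNA substrate (15 nM final) added for 5 min. AlphaScreen beads (10 ug/ml final) added 10 min; cleavage lowers signal.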
# uPA surface inh – qHTS for Inhibitors of Cell Surface uPA Generation; cell surface uPA generation assay, qHTS; Potency, µM (titrated, usually from 38.3 µM), usual class: inhibitors; 330,000 tested, 0.31% active; active means well fitted inhibition curve with a large enough effect; inconclusive means small, poorly fitted or top-dose-only effect; inactive means no such curve, though single readings can be large or run the other way; tested in mouse RAW 264.7 cells; further: nearly all actives have a fitted effect of over 55% in size
# DT40 TDP1 CPT – qHTS for Inhibitors of human tyrosyl-DNA phosphodiesterase 1 (TDP1): qHTS in cells in presence of CPT; chicken DT40 Tdp1-/-;hTDP1 cells + 20 nM CPT, ATP luminescence, 48 h; Potency, µM (series often up to 46.2 µM), most hits filed as inhibitors; 420,000 tested, 12% active; AID 686979, 2013; further: nearly all actives have a fitted effect of over 55% in size
#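 Chicken DT40 Tdp1-/- cells complemented with human TDP1, 400 cells/well, exposed to compounds plus 20 nM camptothecin for at least 48 h at 37 C; viability read as ATP content by CellTiter-Glo luminescence.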
# miR-21 reporter – qHTS Assay for Modulators of miRNAs and/orActivators of miR-21 | 340,000 tested, under 10 active | AID 2288, 2010 | HeLa miR-21 FLuc reporter, luciferase, 48 h | Potency, µM (series often up to 38.3 µM), usual class: activators;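 further: miR-21 action dims this reporter so a rising signal means less miR-21 action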
#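 Using DMEM plus 10% FBS, HeLa miR-21-FLuc cells are incubated with test compounds (final up to about 40uM) for 48 hours; firefly luciferase signal is then imaged following reagent-mediated lysis.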
# Hits are given with their value; . = inactive; ? = inconclusive; / = no result shown; ! = not confirmed by another sample; [ ] = remark or other dose. In the library only some 16% were active in any assay of this set; here they are far more common. Unless noted, the call rests on the fitted dose curve; in most records, active means well fitted curve in the direction sought with a large enough effect; inconclusive means small, poorly fitted or top-dose-only effect, or another doubt; inactive means no such curve, though single readings can be large; an effect the other way counts as inactive or inconclusive.
SMILES,DT40 TDP1 no CPT,TDP1 inh,uPA surface inh,DT40 TDP1 CPT,miR-21 reporter
Cc1cc(C)c(C#N)c(SCC(=O)CC(=O)OC(C)C)n1,.,.,.,?,.
Cc1ccc(C(=O)C(C(=O)/C=C/c2ccccc2)=C2SCCCS2)cc1,4.6µM,.,.,5.8µM,?
C/C=C1\COC(C(=O)NCCCN2CCCC2=O)(C(F)(F)F)C=C1C=C(C)C (stereo unspecified),18µM,.,.,21µM,/
Cc1ccccc1OCCn1cc(C(=O)C2CCCCC2)c2ccccc21,?,.,/,?,.
CCC(=O)N1CCN(c2ccnc3cc(Cl)ccc23)CC1,?,.,.,?,.
COc1cccc(CNC(=O)c2ccc(-c3nc(COc4ccccc4)c(C)o3)cc2)c1,9.2µM,.,/,14.6µM,.
CSCCC(C(=O)Nc1c(C)cccc1C)N1CCN(c2ccc(C(F)(F)F)cn2)CC1 (stereo unspecified),.,/,/,.,/
Cc1ccc(S(=O)(=O)N2CCC(=O)N(C(COCc3cccc(C(F)(F)F)c3)Cc3ccccc3)CC2)cc1 (stereo unspecified),21µM,.,.,?,.
COc1ccc(C2N=C(Nc3nc4ccccc4o3)NC3=C2C(=O)CC(C)(C)C3)cc1 (stereo unspecified),6.3µM,.,/,6.3µM,/
O=C(NCc1cccnc1)C1CCC(c2ccc(Cl)cc2)CC1 (stereo unspecified),16.4µM,.,.,?,.
COC(=O)c1ccccc1-c1cc(C)cc2c1OC(CNC(=O)c1occc1C)C2 (stereo unspecified),11.6µM,/,/,16.4µM,/
CC(=O)Nc1ccc(C(=O)OCC(=O)NC(=O)NCc2ccccc2)cc1,.,/,/,.,/
O=C(Oc1ccccc1)c1ccc2c(c1)C(=O)N(Cc1ccncc1)C2=O,?,.,.,.,.
Cc1ccc(N2CC(NC(=O)c3ccc(S(=O)(=O)N4CCOCC4)cc3)CC2=O)cc1C (stereo unspecified),?,.,/,?,.
COc1cccc(CNC(=O)Cn2c(=O)n3nc(-c4cccc(F)c4)nc3c3ccccc32)c1,.,.,/,.,.
Cc1ccc(S(=O)(=O)N2C[C@H]3n4c(=O)ccc(=O)n4C[C@H](OC(=O)NCc4ccccc4)[C@@]3(O)C2)cc1,26µM,/,/,?,/
Cc1sc2ncnc(SCC(=O)c3ccc4c(c3)OCCO4)c2c1-c1ccccc1,9.2µM,.,.,6.5µM,.
C#CCOc1ccc(/C=C2/C(=O)ON=C2C)cc1Br,26µM,/,.,23µM,.
CCN(CC)S(=O)(=O)c1ccc2[nH]cc(C(=O)NCCC3=CCCCC3)c(=O)c2c1,18µM,.,.,10µM,.
COc1cccc(C2C(C(=O)c3cccs3)=C(O)C(=O)N2c2cc(C)on2)c1 (stereo unspecified),.,.,.,.,.
O=C(Cc1cccs1)Nc1ccc(-c2nnc(-c3ccccc3)o2)cc1,.,/,.,.,/
O=C1/C(=C\c2cccnc2)SC(=S)N1C1CCS(=O)(=O)C1 (stereo unspecified),18µM,.,/,3.7µM,.
O=C(COc1ncnc2ccccc12)c1ccc2c(c1)OCCO2,?,.,.,.,.
CCOC(=O)C(C(=O)OCC)N(Cc1cc(OC)ccc1OC)C(=O)C1CC(CO[Si](C)(C)C(C)(C)C)=CN1C(=O)OC(C)(C)C (stereo unspecified),/,.,/,/,/
COc1cccc(N2CCN(C(=O)c3cc4c(=O)n(Cc5ccccc5)ccc4nc3C)CC2)c1,?,.,.,16µM!,.
SMILES,DT40 TDP1 no CPT,TDP1 inh,uPA surface inh,DT40 TDP1 CPT,miR-21 reporter
CCOC(=O)c1cnn2c(C(F)(F)F)cc(-c3ccccc3)nc12,.,.,.,?,.
CC(=O)NC(c1ccc(Cl)cc1Cl)c1ccc2cccnc2c1O (stereo unspecified),4.6µM,/,?,3.7µM,.
O=C(Nc1ccccc1Br)C1CC(=O)N(c2ccc3c4c(cccc24)CC3)C1 (stereo unspecified),21µM,.,.,23µM,.
Cc1cc(C)n2nc(C(=O)OCC(=O)NC3CCCCC3)nc2n1,.,.,.,.,/
CSc1ncc(C(=O)N2CCN(c3cc(Cl)ccc3C)CC2)c(C)n1,?,.,/,.,.
Cc1ccc2c(C(=O)CNc3nccs3)c(C)[nH]c2c1,?,/,/,.,/
Cc1csc(SCC(=O)Nc2ccc(S(=O)(=O)N3CCCC3)cc2)n1,.,.,.,18µM,.
Cc1ccc(S(=O)(=O)N2C[C@H]3C(=O)C[C@@H](c4ccc(Cl)cc4)N(S(=O)(=O)c4ccc(C)cc4)[C@H]3C[C@H]2c2cccc3ccccc23)cc1,.,/,/,.,/
COC(=O)CCC(=O)COc1ccc(OC)cc1C#N,.,.,.,.,.
O=C(CSc1nnc(CNC(=O)c2c(F)cccc2F)o1)NCc1ccc(F)cc1,.,.,.,.,.
Cc1cccc(Nc2nnc(SCC(=O)NCc3cccs3)s2)c1,?,/,.,?,.
Cc1cccc(C)c1NS(=O)(=O)c1ccc(-c2cnc(C3CC3)o2)cc1,0.116µM,.,.,0.0058µM,.
CC(=O)NC(CC(C)C)C(=O)NC(Cc1ccccc1)C(=O)CCl (stereo unspecified),2.6µM,/,.,2.3µM,/
COc1ccc(C(C(=O)NC2CCCCC2)N(C(=O)c2ccco2)c2ccc(-n3cnnn3)c(C)c2)cc1 (stereo unspecified),.,/,.,.,/
COc1cccc(C(NC(C)=O)c2nc(-c3cccc(NC(C)=O)c3)cs2)c1 (stereo unspecified),.,/,/,.,/
O=C(c1ccc(F)cc1)n1ccc(-c2cnc(-c3ccccc3)s2)n1,.,.,.,.,.
CCC(Sc1ncc(S(=O)(=O)c2ccc(C)cc2)c(=O)[nH]1)C(=O)Nc1cc(C)ccc1C (stereo unspecified),/,.,/,/,.
CC(=O)c1ccc(NC(=O)CSc2nnc3ccc(-c4ccc(F)cc4)nn23)cc1,.,.,/,.,.
COC(=O)c1ccc(CSc2nnnn2Cc2ccccc2)cc1,.,.,/,.,.
Cc1ccc(NC(=S)NC(=O)c2cccs2)cc1F,7.31µM,.,.,.,/
O=C(Nc1cccc(-c2ccc(N3CCOCC3)nn2)c1)c1ccc(F)cc1F,.,.,.,.,/
CCc1ccc(C(c2ccccc2)c2c[nH]c3ccc(C)cc23)s1 (stereo unspecified),16µM,.,/,?,.
Cc1ccc(OCCN2CCN(c3nc(NCc4ccco4)c4ccccc4n3)CC2)cc1,15µM,.,.,?,.
Cc1ccc([C@@H]2CC=C(C(=O)O)CN2S(=O)(=O)c2ccccc2C)cc1,.,.,.,.,/
